Data: PubChem BioAssay (NCI)
Compounds without any hit were thinned out: in the full panel of roughly 79,000, 15% have a hit. Values without a mark were called inactive. Activity calls are given as the source filed them. Cut-off read from the data, not from the text of the source: active = growth inhibition above about 70%; inactive = the rest.

Test: NCI Yeast Anticancer Drug Screen. Data for the sgs1 mgt1 strain (AID 161);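 note: 0% = growth of cultures given vehicle only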
Conditions: S. cerevisiae sgs1 mgt1 strain, at 50.0 µM, stronger effect = higher value
Method in brief: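 Percent growth inhibition was derived by comparing compound-exposed mutant yeast with vehicle-exposed cultures. The strain carries alterations in DNA damage repair.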

Row | Structure (SMILES) | growth inhibition
1 | N#CC(C(=O)/C(=N\Nc1nc(=S)[nH]n1N)C(C#N)c1ccc(Cl)cc1)c1ccc(Cl)cc1 (stereo not given) | -28.6%
2 | CCOC(=O)C(CC)C1=CCCCC1 (stereo not given) | -11.2%
3 | CCn1c(SCC(=O)N/N=C/c2ccccc2)nc2ccccc2c1=O | 3.8%
4 | Cc1cc2c(cc1N)C(C)(C)CCC2(C)C | 10.2%
5 | CS(=O)(=O)Nc1nc2ccccc2c(=O)o1 | -15.3%
6 | Cc1csc(=NCc2cccnc2)n1C | 23.6%
7 | C/C(=N\NC(=S)N1CCCCCC1)c1nccs1 | -1.5%
8 | CC(=O)OCC1OC(n2cnc3c(N)ncnc32)C(O)C1O (stereo not given) | -6.15%
9 | C/C(=C1\SC(=S)N(C2OC(CO)C(O)C(O)C2O)C1=O)c1ccco1 (stereo not given) | -33.2%
10 | Clc1ccc(Nc2ncnc3oc(-c4ccccc4)c(-c4ccccc4)c23)cc1 | 1.3%
11 | N#C/C(=N\NC(=O)c1cccc(C(=O)N/N=C(\C#N)c2ccccc2Cl)n1)c1ccccc1Cl | -5.1%
12 | CC[C@@]12CCC(=S)N(CCSc3ccccc3)[C@@H]1c1c(n(S(=O)(=O)c3ccc(OC)cc3)c3ccccc13)CC2 | 0.3%
13 | CN(C)C1=Nc2ccccc2C(=S)N2CSCC12 (stereo not given) | -16.9%
14 | c1ccc(N=C(c2ccccc2)c2ccccc2)cc1 | -6.05%
15 | CCC1(C)N=C(N)Nc2nc3cc(C)c(C)cc3n21 (stereo not given) | 25.1%
16 | Nc1ccc(S(=O)(=O)Nc2ccccn2)cc1 | -13.1%
17 | Nc1ncnc2c1ncn2-c1ccc(N(CCO)CCO)cc1 | -1.15%
18 | CCN(CC)CCOc1cccc(O)c1 | -12.1%
19 | CSc1ccc([C@@H](O)[C@H](CO)NC(=O)C(Cl)Cl)cc1 | 88.4% (active)
20 | c1ccc(COC(c2ccccc2)(c2ccccc2)c2ccccc2)cc1 | 10.4%

Row | Structure (SMILES) | growth inhibition
21 | c1ccc(-c2nc(-c3ccccc3)c(-c3ccccc3)[nH]2)cc1 | 12.2%
22 | CCC1=C/C(=N/O)C(C)=CC1(C)C(Cl)(Cl)Cl (stereo not given) | 10%
23 | COc1ccc(OC)c(Cc2ccc(NC(C)=O)cc2)c1 | 3.3%
24 | CC(=O)Nc1c(Nc2ccc3c(=O)[nH]ccc3c2C)cc[nH]c1=O | 17.1%
25 | NCCCc1ccc2c(c1)OCO2 | 36%
26 | O=CN(Cc1cnccn1)Cc1cnccn1 | -6.75%
27 | CN(C)CCCNc1ccc2nnn3c4ccc([N+](=O)[O-])cc4c(=O)c1c23 | 45.8%
28 | Clc1ccc2c(c1)[nH]c1c2nc2sccn21 | -0.3%
29 | O=[N+]([O-])c1ccc(-c2noc(-c3ccccc3)c2C2=NCCN2)cc1 | 5.25%
30 | CCOC(=O)C(Cc1ccc([N+](=O)[O-])cc1)(Cc1ccc([N+](=O)[O-])cc1)C(=O)OCC | -15.3%
31 | O=C(O)c1cccc2cnccc12 | -26.9%
32 | Nc1c2ccccc2nc2c(C(=O)Nc3ccc(S(N)(=O)=O)cc3)cccc12 | -1.45%
33 | COc1ccc2oc(=O)[nH]c2c1 | 9.9%
34 | CCCC(C)NC(=O)c1ccc(OCC)cc1 (stereo not given) | -4.95%
35 | CC(=O)CC(=O)C1CCC(C(=O)CC(C)=O)CC1 (stereo not given) | 0.65%
36 | Cc1nsc2[nH]c(=O)n(Nc3ccc(O)cc3)c(=O)c12 | -18.7%
37 | CC1(C)C(=O)c2cc3ccc4ccccc4c3cc2C(C)(C)C1(C)C | 1.2%
38 | COC(=O)c1cc2c(cc1CC(Cc1ccc3c(c1)CCCC3)C(=O)OC)CCCC2 (stereo not given) | -15.2%
39 | O=C(O[C@H]1[C@@H]2C=CO[C@@H](OC3OC(CO)C(O)C(O)C3O)[C@@H]2[C@@]2(CO)O[C@@H]12)c1ccc(O)c(O)c1 (stereo not given in full) | -4.6%
40 | O=P(O)(O)c1ccc(-c2ccc(P(=O)(O)O)cc2)cc1 | 12.8%

Test: NCI Yeast Anticancer Drug Screen. Data for the cln2 rad14 strain (AID 165);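 note: 0% = growth equal to vehicle treated cultures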
Conditions: S. cerevisiae cln2 rad14 strain, at 50.0 µM, stronger effect = higher value
Method in brief: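 Growth inhibition, relative to vehicle-treated controls, is the read-out. The test organism is a yeast strain with defined genetic alterations, cln2 rad14.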

Row | Structure (SMILES) | growth inhibition
41 | N#CC(C(=O)/C(=N\Nc1nc(=S)[nH]n1N)C(C#N)c1ccc(Cl)cc1)c1ccc(Cl)cc1 (stereo not given) | 4.45%
42 | CCOC(=O)C(CC)C1=CCCCC1 (stereo not given) | 12.3%
43 | CCn1c(SCC(=O)N/N=C/c2ccccc2)nc2ccccc2c1=O | -4.55%
44 | Cc1cc2c(cc1N)C(C)(C)CCC2(C)C | -24.9%
45 | CS(=O)(=O)Nc1nc2ccccc2c(=O)o1 | -39.7%
46 | Cc1csc(=NCc2cccnc2)n1C | 23.4%
47 | C/C(=N\NC(=S)N1CCCCCC1)c1nccs1 | -18%
48 | CC(=O)OCC1OC(n2cnc3c(N)ncnc32)C(O)C1O (stereo not given) | -39.7%
49 | C/C(=C1\SC(=S)N(C2OC(CO)C(O)C(O)C2O)C1=O)c1ccco1 (stereo not given) | -0.85%
50 | Clc1ccc(Nc2ncnc3oc(-c4ccccc4)c(-c4ccccc4)c23)cc1 | -5.05%
51 | N#C/C(=N\NC(=O)c1cccc(C(=O)N/N=C(\C#N)c2ccccc2Cl)n1)c1ccccc1Cl | -14.6%
52 | CC[C@@]12CCC(=S)N(CCSc3ccccc3)[C@@H]1c1c(n(S(=O)(=O)c3ccc(OC)cc3)c3ccccc13)CC2 | -15.9%
53 | CN(C)C1=Nc2ccccc2C(=S)N2CSCC12 (stereo not given) | -12.2%
54 | c1ccc(N=C(c2ccccc2)c2ccccc2)cc1 | -6.65%
55 | CCC1(C)N=C(N)Nc2nc3cc(C)c(C)cc3n21 (stereo not given) | 7.05%
56 | Nc1ccc(S(=O)(=O)Nc2ccccn2)cc1 | -41.4%
57 | Nc1ncnc2c1ncn2-c1ccc(N(CCO)CCO)cc1 | -30.2%
58 | CCN(CC)CCOc1cccc(O)c1 | -50.5%
59 | CSc1ccc([C@@H](O)[C@H](CO)NC(=O)C(Cl)Cl)cc1 | 31.6%
60 | c1ccc(COC(c2ccccc2)(c2ccccc2)c2ccccc2)cc1 | -8.55%

Row | Structure (SMILES) | growth inhibition
61 | c1ccc(-c2nc(-c3ccccc3)c(-c3ccccc3)[nH]2)cc1 | 11.2%
62 | CCC1=C/C(=N/O)C(C)=CC1(C)C(Cl)(Cl)Cl (stereo not given) | 17.2%
63 | COc1ccc(OC)c(Cc2ccc(NC(C)=O)cc2)c1 | -38.2%
64 | CC(=O)Nc1c(Nc2ccc3c(=O)[nH]ccc3c2C)cc[nH]c1=O | 14.5%
65 | NCCCc1ccc2c(c1)OCO2 | 47.7%
66 | O=CN(Cc1cnccn1)Cc1cnccn1 | -33.1%
67 | CN(C)CCCNc1ccc2nnn3c4ccc([N+](=O)[O-])cc4c(=O)c1c23 | 55.1%
68 | Clc1ccc2c(c1)[nH]c1c2nc2sccn21 | 1.15%
69 | O=[N+]([O-])c1ccc(-c2noc(-c3ccccc3)c2C2=NCCN2)cc1 | 4.75%
70 | CCOC(=O)C(Cc1ccc([N+](=O)[O-])cc1)(Cc1ccc([N+](=O)[O-])cc1)C(=O)OCC | -8.95%
71 | O=C(O)c1cccc2cnccc12 | 1.3%
72 | Nc1c2ccccc2nc2c(C(=O)Nc3ccc(S(N)(=O)=O)cc3)cccc12 | 19%
73 | COc1ccc2oc(=O)[nH]c2c1 | 13.1%
74 | CCCC(C)NC(=O)c1ccc(OCC)cc1 (stereo not given) | -44%
75 | CC(=O)CC(=O)C1CCC(C(=O)CC(C)=O)CC1 (stereo not given) | -28.1%
76 | Cc1nsc2[nH]c(=O)n(Nc3ccc(O)cc3)c(=O)c12 | 8.75%
77 | CC1(C)C(=O)c2cc3ccc4ccccc4c3cc2C(C)(C)C1(C)C | 43.6%
78 | COC(=O)c1cc2c(cc1CC(Cc1ccc3c(c1)CCCC3)C(=O)OC)CCCC2 (stereo not given) | 2.35%
79 | O=C(O[C@H]1[C@@H]2C=CO[C@@H](OC3OC(CO)C(O)C(O)C3O)[C@@H]2[C@@]2(CO)O[C@@H]12)c1ccc(O)c(O)c1 (stereo not given in full) | 3.1%
80 | O=P(O)(O)c1ccc(-c2ccc(P(=O)(O)O)cc2)cc1 | -32.2%
